Here are results for 8 molecules from PubChem BioAssay (NCI).

Assay [1] can be described thus: NCI Yeast Anticancer Drug Screen. Data for the rad50 strain (AID 155).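 Further: 0% = growth of vehicle-only cultures of the same strain.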 The following applies: S. cerevisiae rad50 strain growth inhibition, stronger effect = higher value. An outline of the steps: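 Growth of the mutant yeast was measured after compound exposure and referenced to vehicle-treated cultures.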
Assay [2] in a line: NCI Yeast Anticancer Drug Screen. Data for the mec2-1 strain (AID 157). The following applies: S. cerevisiae mec2-1 strain, stronger effect = higher value. The method in brief:
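Growth inhibition is read against vehicle-treated controls after compound exposure of the mec2-1 yeast strain, which is defective in DNA damage repair or cell cycle control.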

A short description of assay [3]: NCI Yeast Anticancer Drug Screen. Data for the sgs1 mgt1 strain (AID 161).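 Further: 0% = growth of cultures given vehicle only.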 The following applies: S. cerevisiae sgs1 mgt1 strain, stronger effect = higher value. The method in brief:
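Growth of a repair-deficient yeast mutant was monitored after compound treatment and expressed as inhibition relative to vehicle-treated cultures.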

A short description of assay [4]: NCI Yeast Anticancer Drug Screen. Data for the cln2 rad14 strain (AID 165).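 Further: 0% = growth equal to vehicle treated cultures.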 The following applies: S. cerevisiae cln2 rad14 strain, stronger effect = higher value. An outline of the steps:
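Growth inhibition, relative to vehicle-treated controls, is the read-out. The test organism is a yeast strain with defined genetic alterations, cln2 rad14.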

The nature of assay [5]: NCI Yeast Anticancer Drug Screen. Data for the bub3 strain (AID 167). The following applies: S. cerevisiae bub3 mutant strain, stronger effect = higher value. An outline of the steps:
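Whole-cell yeast assay. The mutant strain was incubated with compounds, and growth inhibition was determined by comparison with vehicle-treated cells.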

Assay [6] is described as follows: NCI Yeast Anticancer Drug Screen. Data for the mlh1 rad18 strain (AID 175). The following applies: S. cerevisiae mlh1 rad18 strain growth inhibition, stronger effect = higher value. An outline of the steps: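 Cells of a genetically altered yeast strain, deficient in DNA damage repair, were treated with compound. Their growth was then compared with that of vehicle-treated cultures to give inhibition.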

The mark [7] stands for this setting: at 5.0 µM (retest, dose inferred, filed as 0.5).
Where [8] appears, read: at 50.0 µM (retest, dose inferred, filed as 5.0).

Values joined by “and” are separate entries in the source; they are usually repeats but may differ in a detail not shown here. Equal values may be shown once. Compounds without any hit were thinned out: in the full panel of roughly 79,000, 15% have a hit. A structure can be active in one record and inactive in another. Active and inactive are the calls of the source. No stated cut-off is given here; in the data, active means growth inhibition above about 70%; inactive means the rest.

On to `Cc1[nH]c2ccccc2c1C1Cc2ccccc2N1` (centres undefined), for which the growth inhibition in assay [1] (setting [7]) was 14% (inactive) and 19% (inactive); in assay [1] (setting [8]), 15% (inactive) and 76% (active); in assay [1] (at 50.0 µM), 37.1% (inactive) and 57.5% (inactive); in assay [2] (setting [7]), 12% (inactive) and 24% (inactive); in assay [2] (setting [8]) it was 14% (inactive) and 59% (inactive); in assay [2] (at 50.0 µM), 36.2% (inactive) and 78.5% (active). Moreover, the growth inhibition in assay [3] (setting [7]) was 16% (inactive) and 25% (inactive); in assay [3] (setting [8]), 14% (inactive) and 79% (active); in assay [3] (at 50.0 µM), 46.3% (inactive) and 81.3% (active); in assay [4] (setting [7]) it was 10% (inactive) and 16% (inactive); in assay [4] (setting [8]), 6% (inactive) and 29% (inactive); in assay [4] (at 50.0 µM) it was 47.4% (inactive) and 67.6% (inactive). The growth inhibition in assay [5] (setting [7]) was 9% (inactive) and 15% (inactive); in assay [5] (setting [8]), -12% (inactive) and 76% (active); in assay [5] (at 50.0 µM), 30.6% (inactive) and 94.2% (active); in assay [6] (setting [7]), 15% (inactive) and 20% (inactive); in assay [6] (setting [8]), 37% (inactive) and 52% (inactive); in assay [6] (at 50.0 µM) it was 69.7% (inactive) and 96.2% (active).
On to `COc1cc2c(cc1O)C1CN(C2)Cc2cc(OC)c(O)cc21`, for which the growth inhibition in assay [1] (setting [7]) was -5% (inactive); in assay [1] (setting [8]) it was 67% (inactive); in assay [1] (at 50.0 µM), 51.4% (inactive); in assay [2] (setting [7]), -3% (inactive); in assay [2] (setting [8]) it was 78% (active); in assay [2] (at 50.0 µM), 35% (inactive). Also, the growth inhibition in assay [3] (setting [7]) is -11% (inactive); in assay [3] (setting [8]), 76% (active); in assay [3] (at 50.0 µM), 30.3% (inactive); in assay [4] (setting [7]) it was 2% (inactive); in assay [4] (setting [8]), 75% (active); in assay [4] (at 50.0 µM) it was 79.2% (active). Also, the growth inhibition is -2% (inactive) in assay [5] (setting [7]); 69% (inactive) in assay [5] (setting [8]); 33.7% (inactive) in assay [5] (at 50.0 µM); 14% (inactive) in assay [6] (setting [7]); 80% (active) in assay [6] (setting [8]); 74.3% (active) in assay [6] (at 50.0 µM).
As to `Clc1cc(Cl)c(Cl)nn1`, the growth inhibition in assay [1] (setting [7]) is 13% (inactive); in assay [1] (setting [8]), 83% (active); in assay [1] (at 50.0 µM), 59.6% (inactive) and 86% (active); in assay [2] (setting [7]), 3% (inactive); in assay [2] (setting [8]) it was 38% (inactive); in assay [2] (at 50.0 µM), 2.1% (inactive) and 44.9% (inactive). Besides, the growth inhibition in assay [3] (setting [7]) is -1% (inactive); in assay [3] (setting [8]), 24% (inactive); in assay [3] (at 50.0 µM), 3.1% (inactive) and 15.5% (inactive); in assay [4] (setting [7]), -8% (inactive); in assay [4] (setting [8]) it was 25% (inactive); in assay [4] (at 50.0 µM), -7.45% (inactive) and 16.4% (inactive). Also, the growth inhibition in assay [5] (setting [7]) was 6% (inactive); in assay [5] (setting [8]), 48% (inactive); in assay [5] (at 50.0 µM) it was 18.6% (inactive) and 60.8% (inactive); in assay [6] (setting [7]), 1% (inactive); in assay [6] (setting [8]), 45% (inactive); in assay [6] (at 50.0 µM), 15.8% (inactive) and 25% (inactive).
On to `CC1=C(C(=O)Nc2c(C)cccc2C)C(c2ccc3c(c2)OCO3)C(C(=O)Nc2c(C)cccc2C)=C(C)N1`, for which the growth inhibition was 25% (inactive) in assay [1] (setting [7]); 25% (inactive) in assay [1] (setting [8]); 81.9% (active) in assay [1] (at 50.0 µM); 19% (inactive) in assay [2] (setting [7]); 19% (inactive) in assay [2] (setting [8]); 86.9% (active) in assay [2] (at 50.0 µM). Besides, the growth inhibition in assay [3] (setting [7]) is 4% (inactive); in assay [3] (setting [8]) it was 4% (inactive); in assay [3] (at 50.0 µM) it was 85.7% (active); in assay [4] (setting [7]), 16% (inactive); in assay [4] (setting [8]), 16% (inactive); in assay [4] (at 50.0 µM), 79.5% (active). The growth inhibition in assay [5] (setting [7]) was 6% (inactive); in assay [5] (setting [8]), 6% (inactive); in assay [5] (at 50.0 µM) it was 87.5% (active); in assay [6] (setting [7]), 7% (inactive); in assay [6] (setting [8]) it was 7% (inactive); in assay [6] (at 50.0 µM), 82.7% (active).
Regarding `O=S(c1cc(Br)ccc1O)c1cc(Br)ccc1O`, the growth inhibition in assay [1] (setting [7]) is 31% (inactive); in assay [1] (setting [8]), 99% (active); in assay [1] (at 50.0 µM) it was 99.3% (active); in assay [2] (setting [7]) it was 49% (inactive); in assay [2] (setting [8]), 100% (active); in assay [2] (at 50.0 µM) it was 99.7% (active). In addition, the growth inhibition was 69% (inactive) in assay [3] (setting [7]); 99% (active) in assay [3] (setting [8]); 99% (active) in assay [3] (at 50.0 µM); 39% (inactive) in assay [4] (setting [7]); 99% (active) in assay [4] (setting [8]); 99.3% (active) in assay [4] (at 50.0 µM). For the same molecule, the growth inhibition was 23% (inactive) in assay [5] (setting [7]); 99% (active) in assay [5] (setting [8]); 99.3% (active) in assay [5] (at 50.0 µM); 80% (active) in assay [6] (setting [7]); 100% (active) in assay [6] (setting [8]); 99.5% (active) in assay [6] (at 50.0 µM).
`NNc1ccc2ccccc2c1`: the growth inhibition in assay [1] (setting [7]) was 28% (inactive); in assay [1] (setting [8]), 86% (active); in assay [1] (at 50.0 µM), 97.2% (active) and 22.5% (inactive); in assay [2] (setting [7]), 4% (inactive); in assay [2] (setting [8]) it was 56% (inactive); in assay [2] (at 50.0 µM) it was 85.6% (active) and 2.95% (inactive). Besides, the growth inhibition was 13% (inactive) in assay [3] (setting [7]); 57% (inactive) in assay [3] (setting [8]); 95.5% (active) and 26.1% (inactive) in assay [3] (at 50.0 µM); 16% (inactive) in assay [4] (setting [7]); 30% (inactive) in assay [4] (setting [8]); 90.2% (active) and 29.1% (inactive) in assay [4] (at 50.0 µM). For the same molecule, the growth inhibition in assay [5] (setting [7]) was 16% (inactive); in assay [5] (setting [8]), 77% (active); in assay [5] (at 50.0 µM), 91.2% (active) and 21.1% (inactive); in assay [6] (setting [7]) it was 33% (inactive); in assay [6] (setting [8]), 91% (active); in assay [6] (at 50.0 µM) it was 97.2% (active) and 25.7% (inactive).
Turning to `BrC(c1cccc2ccccc12)c1cccc2ccccc12`, the growth inhibition in assay [1] (setting [7]) is 23% (inactive); in assay [1] (setting [8]) it was 97% (active); in assay [1] (at 50.0 µM), 95.5% (active); in assay [2] (setting [7]), 20% (inactive); in assay [2] (setting [8]), 97% (active); in assay [2] (at 50.0 µM) it was 94.7% (active). The growth inhibition in assay [3] (setting [7]) was 1% (inactive); in assay [3] (setting [8]), 96% (active); in assay [3] (at 50.0 µM) it was 94.8% (active); in assay [4] (setting [7]), 0% (inactive); in assay [4] (setting [8]), 94% (active); in assay [4] (at 50.0 µM), 92.8% (active). Moreover, the growth inhibition is -6% (inactive) in assay [5] (setting [7]); 96% (active) in assay [5] (setting [8]); 94.2% (active) in assay [5] (at 50.0 µM); 18% (inactive) in assay [6] (setting [7]); 95% (active) in assay [6] (setting [8]); 95% (active) in assay [6] (at 50.0 µM).
Turning to `COC(=O)CSC(=S)N1CCOCC1`, the growth inhibition in assay [1] (setting [7]) is 2% (inactive); in assay [1] (setting [8]) it was 6% (inactive); in assay [1] (at 50.0 µM), -6.85% (inactive); in assay [2] (setting [7]), 9% (inactive); in assay [2] (setting [8]), 4% (inactive); in assay [2] (at 50.0 µM) it was -5.75% (inactive). Moreover, the growth inhibition in assay [3] (setting [7]) is 4% (inactive); in assay [3] (setting [8]), 22% (inactive); in assay [3] (at 50.0 µM) it was -5.3% (inactive); in assay [4] (setting [7]), 7% (inactive); in assay [4] (setting [8]), -4% (inactive); in assay [4] (at 50.0 µM), -38% (inactive). Moreover, the growth inhibition in assay [5] (setting [7]) is -3% (inactive); in assay [5] (setting [8]), -5% (inactive); in assay [5] (at 50.0 µM), -10.1% (inactive); in assay [6] (setting [7]) it was 4% (inactive); in assay [6] (setting [8]), 5% (inactive); in assay [6] (at 50.0 µM), 24.2% (inactive).
